The list is not random: actives were taken first. Their share in the collection is about 9.9%.
HPGD block – blocks human HPGD enzyme activity; P15428; purified HPGD, NADH fluorescence kinetic, PGE2 substrate; Potency, µM, for inactives: top-dose activity change, negative = inhibition, hits mostly inhibitors; 150,000 tested, 4.3% active; AID 894; active = well fitted inhibition curve with a large enough effect, not every such curve was filed as active; inconclusive = small, poorly fitted or top-dose-only effect, or another doubt; inactive = no such curve, though single readings can be large or run the other way
Target sequence (P15428 whole entry, looked up): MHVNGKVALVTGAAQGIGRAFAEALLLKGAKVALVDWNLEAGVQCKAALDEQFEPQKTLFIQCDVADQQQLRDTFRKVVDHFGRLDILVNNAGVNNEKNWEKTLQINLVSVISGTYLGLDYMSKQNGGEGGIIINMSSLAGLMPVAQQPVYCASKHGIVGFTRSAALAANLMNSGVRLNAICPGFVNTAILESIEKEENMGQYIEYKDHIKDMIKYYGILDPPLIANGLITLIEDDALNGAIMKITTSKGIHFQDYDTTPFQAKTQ
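NADH formation kinetics: reaction with 30 uM PGE2 and 1 mM NAD+ (final), 20 nM enzyme, Tris-HCl pH 8 with Tween 20, after 15 min compound preincubation at room temperature. Fluorescence change, last versus first of five reads.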
Tau ThT inhib – inhibitors of human tau fibril formation, thioflavin T binding | AID 1460 | P10636 | 270,000 tested, 2.1% active | Potency, µM (top dose mostly 57.4 µM), for inactives: at the top dose activity, negative = inhibition, actives largely listed as inhibitors | recombinant tau K18 P301L, heparin-induced fibrillization, ThT fluorescence; note: nearly all actives have a fitted effect of over 55% in size
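Heparin-induced (20 uM) aggregation of recombinant human K18 P301L tau, 15 uM unlabeled with 0.24 uM labeled, pH 7 acetate buffer, 6 hr at 37 C with compound. Fibrils quantified by 30 uM ThT fluorescence after 1 hr ambient incubation.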
ALDH1A1 inh – ALDH1A1 (human) enzyme inhibition; P00352; Purified ALDH1A1, NADH fluorescence, propionaldehyde substrate; Potency, µM (doses to about 75.3 µM), inactives show at the highest dose activity, negative = inhibition, most hits filed as inhibitors; 220,000 tested, 7.3% active; AID 1030; active = well fitted inhibition curve with a large enough effect, not every such curve was filed as active; inconclusive = small, poorly fitted or top-dose-only effect, or another doubt; inactive = no such curve, though single readings can be large or run the other way;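 note: plate controls were no enzyme wells and a reference inhibitor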
Target sequence (P00352 whole entry, looked up): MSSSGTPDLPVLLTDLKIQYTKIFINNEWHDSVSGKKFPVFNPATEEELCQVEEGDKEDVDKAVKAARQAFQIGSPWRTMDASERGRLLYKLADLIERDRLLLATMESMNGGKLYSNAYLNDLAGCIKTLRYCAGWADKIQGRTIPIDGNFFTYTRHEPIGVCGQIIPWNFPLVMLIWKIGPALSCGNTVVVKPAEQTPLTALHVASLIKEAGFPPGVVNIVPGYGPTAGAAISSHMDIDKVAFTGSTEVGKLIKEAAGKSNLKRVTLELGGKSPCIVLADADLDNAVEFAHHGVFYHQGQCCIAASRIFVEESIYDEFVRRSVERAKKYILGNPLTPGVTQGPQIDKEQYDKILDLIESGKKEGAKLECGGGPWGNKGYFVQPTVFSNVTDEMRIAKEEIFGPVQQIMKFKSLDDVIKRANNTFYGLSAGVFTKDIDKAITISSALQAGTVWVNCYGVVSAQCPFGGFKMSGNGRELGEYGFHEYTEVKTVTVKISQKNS
KDM4E inh – JMJD2E (human) inhibition. B2RXH2. AID 2147. 230,000 tested, 1.6% active. JMJD2E catalytic domain, FDH-coupled NADH fluorescence (FDH is formaldehyde dehydrogenase). Potency, µM (titrated, usually from 57.1 µM), without a hit: at the top dose activity change, negative = inhibition, actives largely listed as inhibitors; active = well fitted inhibition curve with a large enough effect, not every such curve was filed as active; inconclusive = small, poorly fitted or top-dose-only effect, or another doubt; inactive = no such curve, though single readings can be large or run the other way;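 note: 0% = wells with enzyme and -100% = buffer wells without enzyme; nearly all actives have a fitted effect of over 50% in size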
Tau fibril FP – blocks human tau fibril formation measured by polarization. P10636. K18 P301L tau heparin fibrillization, Alexa594 FP, 6 h. Potency, µM (top dose mostly 57.7 µM), for inactives: top-dose activity, negative = inhibition, hits mostly inhibitors. 280,000 tested, 0.39% active. AID 1468; note: nearly all actives have a fitted effect of over 55% in size
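FP of Alexa 594-tau after heparin (20 uM) induction. Substrate: human K18 P301L, 15 uM unlabeled, 0.24 uM labeled. Buffer 100 mM sodium acetate pH 7. 6 hr, 37 C.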
Tau fluor cs – counter-screen for tau fibril formation inhibitors; AID 1463; 280,000 tested, 0.93% active; tau K18 P301L Alexa594 fluorescence, heparin fibrillization; Potency, µM (series often up to 57.7 µM), inactives show at the highest dose activity change, negative = decrease; note: nearly all actives have a fitted effect of over 55% in size
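Human tau K18 P301L (15 uM unlabeled, 0.24 uM Alexa 594-labeled) in 100 mM sodium acetate pH 7 with 20 uM heparin, 6 hr at 37 C. ThT 30 uM added, 1 hr ambient; Alexa 594 FP and total fluorescence read at 555/632 nm.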
Numbers without * were called inactive; ? = inconclusive; . = not tested or not shown; ! = not confirmed by another sample; [ ] = remark or other dose. Unless noted, calls come from the whole dose curve; as a rule, active = well fitted curve in the direction sought with a large enough effect; inconclusive = small, poorly fitted or top-dose-only effect, or another doubt; inactive = no such curve, though single readings can be large; an effect the other way counts as inactive or inconclusive. Unless noted, % is set by controls: 0 for no effect and ±100 for the full control effect; potency is the fitted concentration of half-maximal effect.

SMILES | HPGD block | Tau ThT inhib | ALDH1A1 inh | KDM4E inh | Tau fibril FP | Tau fluor cs
CN(C)c1ccc(CNC(=O)C2CCN(S(=O)(=O)c3ccc4c(c3)CCC(=O)N4)CC2)cc1 | -14.6% | -17.1% | 17.8µM* | -8.8% | 4.0% | -17.3%
O=C(Nc1ccc(N=Nc2ccccc2)c(NC(=O)C2CCCO2)c1)C1CCCO1 (stereo unspecified) | ? | 14.1µM* | ? | -3.8% | -1.9% | -26.6%
O=C(c1cccs1)[C@@H]1[C@@H]2C(=O)N(Cc3ccc4c(c3)OCO4)C(=O)[C@@H]2C2c3ccccc3C=CN21 (stereo partly specified) | ? | 22.4µM* | 14.1µM* | -14.2% | ? | ?
O=C(NCCN1CCN(c2ccccc2)CC1)Nc1ccccc1Br | . | -11.5% | . | . | -3.1% | -12.6%
CCSc1nnc(NC(=O)[C@@H](NC(=O)c2cc(OC)cc(OC)c2)C(C)C)s1 | . | -11.5% | -15.0% | -2.3% | -1.0% | -8.3%
O=[N+]([O-])c1ccc2c(c1)N([O-])C1(CCCCC1)[N+]2=O | . | 3.55µM* | . | 11.2µM* | 11.2µM* | ?
Cc1ccnc(SCC(=O)Nc2oc(-c3ccccc3)c(-c3ccccc3)c2C#N)n1 | -11.1% | -0.1% | -1.4% | ? | -11.3% | -21.4%
C[C@H]1[C@H](C)CC[C@]2(C)CC[C@]3(C)C(=CC[C@@H]4[C@@]5(C)CC[C@@H](O)[C@](C)(C(=O)O)[C@@H]5CC[C@]43C)[C@H]12 | . | -9.1% | . | -4.4% | -4.0% | 10.1%
Brc1ccc(-c2nc3ncccn3c2NC2CCCCC2)o1 | -7.3% | ? | -4.7% | -1.2% | 3.3% | -21.5%
Cc1occc1C(=O)NNC(=O)Nc1ccc([N+](=O)[O-])cc1 | . | -11.7% | 14.1µM* | 4.1% | -14.2% | -14.0%
COc1cc(OC)cc(C(=O)NC(=S)Nc2ccc(Cl)c(C(=O)O)c2)c1 | -9.9% | -2.1% | -4.0% | ? | -2.9% | -3.5%
O=C(CC1CCS(=O)(=O)C1)NC1CCCCC1 (stereo unspecified) | -5.1% | -17.5% | 2.1% | 7.4% | 3.1% | -7.1%
Cc1ccc(NC(=O)N2CCN(C(=O)c3nsc4ccccc34)CC2)cc1C | . | -15.4% | . | . | 10.0% | -25.6%
CC(N)(C(=O)O)c1ccc(P(=O)(O)O)cc1 (stereo unspecified) | . | -0.1% | 11.3% | . | -1.8% | -3.5%
N#CCCSc1nc(N2CCOCC2)c2c(c1C#N)CCCC2 | -3.9% | -4.2% | 12.6µM* | -8.9% | -2.8% | -8.0%
COc1ccc(-n2c(SCC(N)=O)nnc2-c2ccc(NS(=O)(=O)c3ccc(C)cc3)cc2)cc1 | 22.4µM* | -16.6% | ? | 2.8% | 12.7% | -16.5%
CC1=NOC(=O)/C1=C\c1ccc(-c2ccccc2Br)o1 | . | ? | 17.8µM* | -26.9% | -10.6% | -29.6%
CCn1c(CNc2cccc(Cl)c2)nnc1SCC(=O)OC1CCCCC1 | 28.2µM* | -10.4% | ? | -18.4% | 6.2% | -14.2%
Fc1ccc(NC(=S)Nc2ccccc2N2CCOCC2)cc1Cl | . | 10.2% | -10.5% | 1.9% | -2.9% | -22.5%
CCCN(CCC)CCCNC(=O)c1nn(C)c2c1CS(=O)(=O)c1ccccc1-2 | . | -15.3% | . | . | 7.6% | -13.2%
c1ccc(-c2cn3nc4c(nc3n2)CCCC4)cc1 | -55.2% | ? | ? | 31.6µM* | ? | ?
Cc1cccc(C)c1NC(=O)Cn1nnc(C(=O)Nc2c(C)cccc2C)c1N | . | -10.7% | . | . | ? | -15.5%
N#CC1=C(N)OC2=C(C(=O)CC(c3ccccc3)C2)C1c1ccc2c(c1)OCO2 (stereo unspecified) | 28.2µM* | -16.8% | 11.2µM* | -2.1% | -9.3% | ?
CC(C)c1ccc(OCc2ccc(C(=O)O)o2)cc1 | . | -5.0% | . | 7.94µM* | 3.7% | 12.3%
Cc1cc(-n2c(SCC(=O)NCc3ccccc3)nc3ccsc3c2=O)ccc1Cl | . | -5.9% | . | . | -0.9% | -18.6%
SMILES | HPGD block | Tau ThT inhib | ALDH1A1 inh | KDM4E inh | Tau fibril FP | Tau fluor cs
C=CCNC(=S)NNC(=O)COc1cccc(Cl)c1 | -5.6% | 6.8% | ? | -6.6% | -1.8% | 5.3%
Oc1ccc(NCc2ccccc2OCc2ccccc2)cc1 | 14.1µM* | 14.1µM* | 5.62µM* | 11.2µM* | 12.6µM*! | 10µM*[quencher]
COc1ccc(CCNC(=O)/C(C#N)=C/c2cccc(OCc3ccccc3)c2)cc1OC | -17.4% | -16.7% | -12.1% | -16.4% | 2.8% | -13.9%
Cc1ccc(Cl)cc1NS(=O)(=O)c1ccc(N2CCCCS2(=O)=O)cc1 | . | 0.1% | . | . | -2.2% | -19.0%
CCC(C)NC(=O)c1ccc2c(c1)N(Cc1ccccc1)C(=O)c1ccccc1S2(=O)=O (stereo unspecified) | . | 1.0% | . | . | -4.5% | -26.4%
COc1ccc(N2CCN(S(=O)(=O)CCNC(=O)c3ccc(OC(C)C)cc3)CC2)cc1 | . | -11.0% | . | . | 3.4% | -8.9%
COc1cccc(NC(CNS(=O)(=O)c2ccc(Cl)cc2)c2ccccc2)c1 (stereo unspecified) | . | -9.0% | . | . | 10.3% | 10µM*[quencher]
O=C1CN(C(=O)COC(=O)C2=COCCO2)c2ccccc2N1 | . | -6.5% | 12.2% | 1.0% | 0.5% | -10.4%
O=C1/C(=C/Nc2ccc3c(c2)OCO3)CCc2ccccc21 | 25.1µM* | 1.58µM* | 10µM* | 14.1µM* | ? | 7.94µM*[quencher]
CCC(CC)C(=O)OCC(=O)Nc1cc(OC)c([N+](=O)[O-])cc1C | -4.3% | -7.3% | 0.1% | 3.7% | -0.8% | -7.8%
CC(=O)Nc1nonc1NC(C)=O | -7.0% | 1.3% | -4.4% | 12.0% | 4.2% | 10.2%
C=CCOc1ccc(C(=O)N(Cc2ccc(N(C)C)cc2)C2CCS(=O)(=O)C2)cc1 (stereo unspecified) | -15.0% | -5.7% | 10µM* | -13.8% | ? | -6.0%
CC(C)Cn1c2c(c(O)c(C(=O)Nc3nccs3)c1=O)CCCC2 | -4.8% | ? | 14.1µM* | ? | 5.7% | -18.2%
CCOC(=O)C1CCCN(C(=O)c2cccs2)C1 (stereo unspecified) | -3.9% | -2.8% | -1.9% | 3.8% | 5.5% | 2.0%
CCOc1ccc2c(c1)C(=O)c1cc(OCC(=O)O)ccc1-2 | . | 11.2µM* | . | -7.4% | -5.6% | -27.0%
O=[N+]([O-])c1ccc(N/N=C/c2ccccc2)c(F)c1 | -3.4% | 7.08µM* | ? | 2.4% | 15.4% | ?
O=C(NN1CCOCC1)NC12CC3CC(CC(C3)C1)C2 | . | 1.7% | . | -2.6% | -1.7% | 6.0%
COc1cc(/C=N/NC(=O)Cn2nnc3ccccc32)ccc1O | . | -7.3% | -1.2% | -21.3% | 4.3% | -2.1%
Cn1ccnc1SCc1cc(=O)[nH]c2ccccc12 | -2.2% | -1.2% | 9.3% | -1.1% | -2.9% | -6.2%
COc1ccccc1/C=C\C=N\n1c(-c2ccc(Cl)cc2Cl)n[nH]c1=S | 3.98µM* | 4.1% | -4.2% | 0.8% | -5.1% | -6.0%

From PubChem BioAssay
